# From patent US20070207532, “Mutants Of O6-Alkylguanine-Dna Alkyltransferase” (published 2007)
# Target: AGT mutant of Example 4 (GST fusion) (Homo sapiens, UniProt P16455 SEQ:1-207, Gly131Lys, Gly132Thr, Met134Leu, Arg135Ser, Asn157Gly, Ser159Glu)
# Assay: competition; reactivity with BG-modified oligonucleotide
# Conditions: tags: N-terminal GST (pGEX-2T); ssDNA; O6-benzylguanine at position 14
# Method: Reactivity against DNA-based substrates measured with a BG-Cy3 assay: BG-Cy3 is prepared by reacting the previously described O⁶-(4-aminomethyl-benzyl)guanine (Keppler et al., NatureBiotechnol. 21:86-89, 2003) with the commercially available N-hydroxysuccinimide ester of Cy3, (Cy3-NHS, Amersham). The coupling reaction is performed at ambient temperature in N,N-dimethylformamide in the presence of 1 eq. of triethylamine. The BG-Cy3 conjugate is purified by reversed-phase HPLC on a C18-column by using linear gradients from 0.1% trifluoroacetic acid to acetonitrile. After solvent evaporation BG-Cy3 is dissolved in dimethyl sulfoxide and stored at −20° C. For measuring the reactivity with DNA-based substrates, a reaction mixture containing different concentrations (0 to 5 µM) of oligonucleotide SEQ ID NO:2 (modified in position 14), GST-AGT fusion protein at 0.2 µM and BG-Cy3 at […] in reaction buffer (50 mM HEPES, pH 7.2, 1 mM DTT, […] BSA) is incubated in microtiterplates. Fluorescence of the Cy3 derivative (excitation 519 nm, emission at 572 nm) is measured on a Spectramax Gemini plate reader (Molecular Devices).
# Sequence of AGT mutant of Example 4 (GST fusion) (P16455 whole entry G131K/G132T/M134L/R135S/N157G/S159E, the tested form may be a part): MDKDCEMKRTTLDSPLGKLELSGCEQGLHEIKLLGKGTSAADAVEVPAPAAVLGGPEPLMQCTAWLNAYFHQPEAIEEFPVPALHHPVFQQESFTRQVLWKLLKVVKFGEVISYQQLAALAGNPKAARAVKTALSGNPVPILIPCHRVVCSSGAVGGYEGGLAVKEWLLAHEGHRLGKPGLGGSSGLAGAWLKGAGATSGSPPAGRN
row,Sequence,binding signal
1,GTGGTGGGCAGCTGAGGCGTGG,≥ 1000 fold reduced vs PGEG-hAGT
